Consider 34 molecules from PubChem BioAssay AID1224852 (National Center for Advancing Translational Sciences (NCATS), 2016).

Results filed as inconclusive are left out. Unmarked numbers belong to inactive results. Calls follow the shape of the dose curve; as a rule, active = well fitted curve in the direction sought with a large enough effect (not every such curve was filed as active); inconclusive = small, poorly fitted or top-dose-only effect, or effect the other way, or another doubt; inactive = no such curve, though single readings can be large or run the other way.

This assay in a line: Cell viability assay for measurement of the protective activity of small molecules against cell death caused by Zika virus infection in human neural progenitor cells (hNPCs).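 Also: 0% = ZIKV-infected cells without compound and 100% = uninfected cells.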 The conditions noted are these: hNPC ZIKV-induced death protection, ATP luminescence, 72 h; series mostly up to 46.1 µM; protection, negative = more death: at the top concentration. In a few lines: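 Luminescent ATP content after 72 h ZIKV infection (2 FFU/cell) of hNPCs, compounds added 1 h before virus. Protection expressed as percent inhibition of the infection-induced drop in cell viability.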
For `COCCn1c2c([n+](Cc3cnccn3)c1C)C(=O)c1ccccc1C2=O`, the “protection, negative = more death” value is -79.9%.

With `CCCCC1C(=O)N(c2ccccc2)N(c2ccc(O)cc2)C1=O` (centres undefined), the “protection, negative = more death” value was -76.6%.

Regarding `O=C(O)[C@@H](c1ccc(OCc2ccc3ccccc3n2)cc1)C1CCCC1`, the “protection, negative = more death” value is -1.95%.

As for `COc1ccc(C=CC(=O)Nc2ccccc2C(=O)O)cc1OC`, the “protection, negative = more death” value is -50%.

Turning to `COc1ccnc2c1CCCCC2S(=O)c1nc2ccccc2[nH]1` (centres undefined), the “protection, negative = more death” value is -42.6%.

As to `CN(C)c1ccc(C(=C2C=CC(=[N+](C)C)C=C2)c2ccccc2)cc1`, the “protection, negative = more death” value is -80.4%.

On to `O=S(=O)(O)CCSSCCS(=O)(=O)O`, for which the “protection, negative = more death” value was -3.06%.

Consider `CN(C)c1ccc(N=NS(=O)(=O)O)cc1`, for which the “protection, negative = more death” value was -43.6% [at 88.3 µM].

As to `CCCCCCCC/C=C/C(=O)O`, the “protection, negative = more death” value was -1.9%.

Take `O=C(/C=C/c1ccccc1)NCCO`: the “protection, negative = more death” value is 9.32%.

Consider `Nc1ncnc2c1ncn2[C@@H]1O[C@@H](CO)[C@H](O)[C@H]1O`, for which the “protection, negative = more death” value is -14.4% [at 23.8 µM].

Regarding `O=C(O)[C@H](CC(=O)N1C[C@@H]2CCCC[C@H]2C1)Cc1ccccc1`, the “protection, negative = more death” value was 13.4%.

With `O=C(OCc1ccccc1)c1ccc(O)cc1`, the “protection, negative = more death” value is 7.45%.

As for `NC(N)=NN=C(/C=C/c1ccc([N+](=O)[O-])o1)/C=C/c1ccc([N+](=O)[O-])o1`, the “protection, negative = more death” value was -84%.

Regarding `CCCSc1ccc2nc(NC(=O)OC)[nH]c2c1`, the “protection, negative = more death” value was -53.9%.

For `C[C@@H](O[C@H]1OCCN(Cc2n[nH]c(=O)[nH]2)[C@@H]1c1ccc(F)cc1)c1cc(C(F)(F)F)cc(C(F)(F)F)c1`, the “protection, negative = more death” value is -76.8%.

For the molecule `O=c1c2ccccc2nc2n1CCc1c-2[nH]c2ccccc12`, the “protection, negative = more death” value is -32.5%.

For `O=C1C[C@@H](c2ccc(O)cc2)Oc2cc(O)cc(O)c21`, the “protection, negative = more death” value is -22.1%.

Consider `O=C(/C=C/c1ccc(O)cc1)c1ccc(O)cc1O`, for which the “protection, negative = more death” value is -43.6%.

As to `CC(C(=O)O)c1ccc(C(=O)c2ccccc2)s1` (centres undefined), the “protection, negative = more death” value was -7.59%.

For the molecule `O=c1oc2cc(O)ccc2s1`, the “protection, negative = more death” value was -37.6%.

With `CCCC(=O)OC[C@@H](OC(=O)CCC)[C@@H](OC(=O)CCC)[C@H](Cn1c2nc(=O)[nH]c(=O)c-2nc2cc(C)c(C)cc21)OC(=O)CCC`, the “protection, negative = more death” value is -47.2%.

On to `CS(=O)(=O)c1ccc(-c2cn3ccccc3n2)cc1`, for which the “protection, negative = more death” value is -69.3%.

As for `O=C(Oc1ccccc1)c1cccc(C(=O)Oc2ccccc2)c1`, the “protection, negative = more death” value is -16.5% [at 96.3 µM].

As for `CNC1[C@H](O)C(O[C@@H]2C(O)C(O[C@H]3O[C@H]([C@@H](C)NC)CC[C@H]3N)[C@@H](N)C[C@H]2N)OC[C@]1(C)O` (some centres undefined), the “protection, negative = more death” value is 4.9%.

As for `CC(=NNC(=S)N1CCC1)c1ccccn1`, the “protection, negative = more death” value is -76.1%.

With `Nc1cc(C(F)(F)F)ccc1S`, the “protection, negative = more death” value was -79.8%.

With `CCCS(=O)c1ccc2nc(NC(=O)OC)[nH]c2c1` (centres undefined), the “protection, negative = more death” value is -43.9%.

Regarding `CNC(=O)c1ccccc1Sc1ccc2c(/C=C/c3ccccn3)n[nH]c2c1`, the “protection, negative = more death” value is -66.1%.

Take `C[C@@H]1CCN(C(=O)CC#N)C[C@H]1N(C)c1ncnc2[nH]ccc12`: the “protection, negative = more death” value was 8.69%.

With `CC(C)(C)COc1ccc(-n2cc(C(=O)O)cn2)cc1C#N`, the “protection, negative = more death” value is -36.5% [at 88.3 µM].

As for `CC(C)c1ccc2oc3nc(N)c(C(=O)O)cc3c(=O)c2c1`, the “protection, negative = more death” value was -79%.

Consider `Nc1ccc2c(c1)CN1C(=O)c3ccccc3C1=N2`, for which the “protection, negative = more death” value was -60.2% [at 23.8 µM].

With `[O-][n+]1ccccc1SSc1cccc[n+]1[O-]`, the “protection, negative = more death” value was -73.9% [at 88.3 µM].
